Hits are enriched below; roughly 9% of the tested compounds scored in any of these assays.
HPGD block: HPGD (human) dehydrogenase inhibition; P15428; purified HPGD, NADH fluorescence kinetic, PGE2 substrate; Potency, µM, for inactives: at the highest dose activity change, negative = inhibition, usual class: inhibitors; 4.3% of 150,000 active; note: potency is the fitted concentration of half-maximal effect
Target sequence (P15428 whole entry, looked up): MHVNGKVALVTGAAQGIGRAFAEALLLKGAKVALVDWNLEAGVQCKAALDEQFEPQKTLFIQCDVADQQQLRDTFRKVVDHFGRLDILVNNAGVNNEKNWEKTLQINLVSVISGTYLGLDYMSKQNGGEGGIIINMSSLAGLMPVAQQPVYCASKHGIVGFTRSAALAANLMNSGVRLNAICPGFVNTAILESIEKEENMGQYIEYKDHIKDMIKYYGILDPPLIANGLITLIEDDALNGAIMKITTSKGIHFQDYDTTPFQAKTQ
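NADH formation kinetics: reaction with 30 uM PGE2 and 1 mM NAD+ (final), 20 nM enzyme, Tris-HCl pH 8 with Tween 20, after 15 min compound preincubation at room temperature. Fluorescence change, last versus first of five reads.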
ALDH1A1 inh: ALDH1A1 (human) enzyme inhibition; Purified ALDH1A1, NADH fluorescence, propionaldehyde substrate; Potency, µM (series often up to 75.3 µM), inactives show at the top dose activity, negative = inhibition, hits mostly inhibitors; 7.3% of 220,000 active;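 note: potency is the fitted concentration of half-maximal effect; plate controls were no enzyme wells and a reference inhibitor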
IMPase cell inh: membrane-permeable compound that blocks inositol monophosphatase; 120,000 tested, under 10 active; P97697; CHO-M1 cells, IP1 accumulation, HTRF TR-FRET ratio; inhibition (IP1 accumulation), % at 46.1 µM; active = well fitted curve in the direction sought with a large enough effect in the signal ratio, not every such curve was filed as active; inconclusive = small, poorly fitted or top-dose-only effect, or a change in a side signal; inactive = no such curve, though single readings can be large or run the other way; the % refers to the signal ratio;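 note: cells stimulated with carbachol in lithium chloride buffer; plate controls were DMSO basal wells for no effect and reference inhibitor wells for full effect; higher means more IMPase inhibition seen as more IP1 and lower FRET ratio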
Target sequence (P97697 whole entry, looked up): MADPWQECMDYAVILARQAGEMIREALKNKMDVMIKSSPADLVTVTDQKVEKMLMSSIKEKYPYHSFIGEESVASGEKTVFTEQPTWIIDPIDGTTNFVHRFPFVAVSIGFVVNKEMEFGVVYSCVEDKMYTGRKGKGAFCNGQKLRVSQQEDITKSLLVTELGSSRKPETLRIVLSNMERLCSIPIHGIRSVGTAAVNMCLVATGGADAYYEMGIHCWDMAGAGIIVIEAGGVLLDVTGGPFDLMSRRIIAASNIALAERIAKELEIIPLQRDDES
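Measured: the HTRF emission ratio (665/620 nm) plus the 620 nm donor channel, each fitted to the Hill equation to give AC50. Cells were CHO-M1 given compounds up to 46 uM and a 30 min carbachol stimulation at 37C.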
* marks the source's active call; other numbers are inactive results; ? = inconclusive; . = no result shown; [ ] = dose if it differs, or a comment. Unless noted, calls come from the whole dose curve; as a rule, active = well fitted inhibition curve with a large enough effect (not every such curve was filed as active); inconclusive = small, poorly fitted or top-dose-only effect, or another doubt; inactive = no such curve, though single readings can be large or run the other way. Unless noted, % is set by controls: 0 for no effect and ±100 for the full control effect.

SMILES | HPGD block | ALDH1A1 inh | IMPase cell inh
O=C(NC1CCCC1)c1nc2c(nnn2Cc2ccccc2Cl)c(=O)[nH]1 | ? | -2% | 0
CCCCCCCC1=Cc2ccccc2C(CC(=O)c2ccccc2)N1C(=O)OC (stereo unspecified) | -11% | 1%[13.5 µM] | .
C[C@H](N)CCP(=O)(O)O | . | 14% | .
CC1Cc2ccccc2N1C(=O)CO/N=C/c1ccccc1OC(F)F (stereo unspecified) | -18% | ? | 6
COc1ccc2c(c1)Cc1sc(NC(=O)c3ccccc3C)nc1-2 | . | . | 1
COc1ccc(C(=O)C[n+]2cn(C(F)F)c3ccccc32)c(F)c1 | . | 10µM* | .
Cc1cc(C(=O)COC(=O)c2ccc[nH]c2=O)c(C)n1C1CC1 | -3% | 6% | .
CSc1cc2c(cc1C(F)(F)F)N(C(=O)Nc1cccnc1)CC2 | -4% | 0% | -6
Cc1ccccc1NC1=C(Cl)C(=O)OC1OC(C)C (stereo unspecified) | -1% | 9% | 1
O=C1CC(c2ccccc2)CC2=C1C(c1ccccn1)Nc1ccccc1N2 (stereo unspecified) | -5% | -2% | 10
Cc1nc2nc(SCC(=O)N3CCOCC3)nn2c(C)c1Cc1c(F)cccc1Cl | 8.9µM* | ? | 1
COc1cc(/C=C(\NC(C)=O)C(=O)NC(C)(C)C)ccc1OC(C)=O | -16% | 9% | .
Cc1cc(NC(=O)CN2CCCC(C)C2)no1 (stereo unspecified) | . | 6% | .
COc1ccc(Cn2c(S(=O)(=O)CC(N)=O)nc3ccccc32)cc1[N+](=O)[O-] | . | 7.1µM* | .
CCC(=O)Nc1ccc(NC(=S)Nc2ccccc2)cc1 | -3% | ? | .
CC(=O)O[C@@H](C)C#C[Si](C)(C)c1ccccc1 | -1% | 5% | .
N#Cc1ccccc1-c1ccc2ncnc(NC3CC3)c2c1 | . | -9% | .
Cc1ccc(-n2c(Cc3cccn3C)nnc2SCC(=O)Nc2ccc3c(c2)OCO3)cc1 | -20% | ? | -18
Cc1cc(C)nc(/N=C(\N)C2=C(O)CC(C)(C)CC2=O)n1 | -5% | 3.2µM* | -3
CCOC(=O)c1c(C)oc(/N=C/c2ccccc2O)c1C#N | -4% | -9% | 5
COc1ccc(CCC(=O)N2CCN(S(=O)(=O)c3ccc4ccccc4c3)CC2)cc1 | -19% | 14µM* | -13
CCOC(=O)C(Sc1nn(C)c(=S)s1)C(C)=O (stereo unspecified) | -23% | ? | 8
CCCC(C1=C(O)CC(C)(C)CC1=O)C1C(=O)CC(C)(C)CC1=O (stereo unspecified) | 0% | 22µM* | 15
C/C=C/c1ccc(OCCCNC2CCCC2)c(OC)c1 | -6% | 28µM* | 8
Cc1ccc(C)c(NC(=O)COC(=O)CC2c3ccccc3CCN2S(=O)(=O)c2ccc(F)cc2)c1 (stereo unspecified) | -8% | 3% | .
SMILES | HPGD block | ALDH1A1 inh | IMPase cell inh
O=C(CN1CCC(c2nc3ccccc3[nH]2)CC1)Nc1ccc2c(c1)OCO2 | -8% | 4% | 15
CCCCN(C)C1=CC2=CC(=C(C#N)C#N)CCC2CC1 (stereo unspecified) | -19% | ? | .
CCC(CC)C(=O)Nc1ccc(Sc2ccc([N+](=O)[O-])cc2)cc1 | . | 1.1µM* | 16
Nc1nnc(SCC(=O)c2ccccc2)s1 | -17% | ? | 11
O=C(NNC(=O)c1cccnc1)Nc1cccc(Cl)c1Cl | . | -2% | -4
COc1cccc2cc(C(=O)OCC(=O)NCc3ccc4c(c3)OCO4)c(=O)oc12 | . | -7% | .
O=C(/C=C/Nc1ccc(F)cc1F)c1cccs1 | ? | 2.4µM* | -10
O=C(NCCCCCCNC(=O)c1cccs1)c1cccs1 | . | -3% | .
CO/N=C(\c1nonc1N)N1CCN(c2ccc([N+](=O)[O-])cc2Cl)CC1 | -22% | ? | 8
O=C(OC(c1ccccc1)c1nccc2ccccc12)c1cc([N+](=O)[O-])cc([N+](=O)[O-])c1 (stereo unspecified) | -6% | -11% | 3
CC(C)CC(=O)Nc1ccc2c(c1)OCO2 | . | 0% | .
O=S(=O)(/C=C/c1ccccc1)N1CCN(c2nc(-c3ccccc3)nc3ccccc23)CC1 | . | -5% | .
CC(C)CN1C(=O)/C(=C(/C#N)C(=O)NC2CCCCC2)c2ccccc21 | . | 5µM* | .
COC(=O)Cc1c(C(=O)OC)nnn1-c1ccc(OC(F)(F)F)cc1 | . | -4% | .
CN(C)c1ccc(C(=O)NCC2CCCO2)cc1 (stereo unspecified) | 14µM* | 1% | -2[0.369 µM]
FC(F)(F)c1cc(NC(=S)NC23CC4CC(CC(C4)C2)C3)cc(C(F)(F)F)c1 | -3% | 0% | .
Cc1ccc(S(=O)(=O)N2CCCC2)cc1S(=O)(=O)N1CCCC1 | -11% | 18µM* | 0
CC(C)n1c(C(=O)OCC(=O)NCc2ccc3c(c2)OCO3)cc2sccc21 | -29% | 4% | 4
c1cc(CSSCc2ccncc2)ccn1 | -14% | 4µM* | .
CCOCc1nc(N)[nH]c(=O)c1Cc1ccc(OC(C)C)cc1 | -7% | 9% | -12
Cc1scc(C(=O)O)c1-c1c(C(=O)O)csc1C | -12% | 3% | .
COc1ccccc1N1CCN(c2nc3ccc(C)cc3nc2-n2nc(C)cc2C)CC1 | . | . | 0
O=C(NCC1CCCO1)NC1CCCCC1 (stereo unspecified) | 28µM* | 11% | ?
CCCC(=O)Nc1cccc(NC(=O)c2ccc3c(c2)OCO3)c1 | -7% | 4% | -5
CNC1C(O)C(O[C@H]2C(O)[C@@H](OC3OC(CN)=CCC3N)[C@H](N)C[C@@H]2N)OC[C@]1(C)O (stereo partly specified) | -5% | -7% | .
SMILES | HPGD block | ALDH1A1 inh | IMPase cell inh
Cc1ccc(NC(=O)/C=C\C(=O)NCC(=O)O)cc1C | -18% | 5µM* | .
Nc1ccc(N2CCCCC2)c(S(=O)(=O)Nc2ccc(Cl)cc2)c1 | . | 4% | .
O=C(O)c1ccc(S(=O)(=O)c2ccc3c(c2)C(=O)N(Cc2ccco2)C3=O)cc1 | -19% | ? | 12
COCCCNC(=O)c1ccccc1SC | 32µM* | 2% | 9
O=C(N/N=C\c1coc2ccccc2c1=O)c1ccco1 | . | 1.6µM* | .
O=C(Nc1ccc(Cl)cc1)c1cccc(N2C(=O)C3C4CCC(C4)C3C2=O)c1 (stereo unspecified) | 32µM* | 9% | .
Cc1c(C(=O)NN2CCOCC2)nn(-c2ccc(Cl)cc2Cl)c1-c1ccc(I)cc1 | 7% | 3% | 10
CCOc1ccc(S(=O)(=O)Nc2ccc(C(=O)N/N=C(\C)c3ccc(-n4ccnc4)cc3)cc2)cc1 | -22% | 16µM* | 5
COc1ccc(/C=C2\N=C(SC)NC2=O)cc1 | 22µM* | -8% | 14
O=C(NCc1ccccc1)C(=O)NCC1COc2ccccc2O1 (stereo unspecified) | 0% | ? | -3[0.369 µM]
CC(=O)C(Cc1cccc(F)c1)(Cc1cccc(F)c1)C(C)=O | . | -1% | .
